According to the supplement of paper PMC11732987, “Enantioselective OTUD7B fragment discovery through chemoproteomics screening and high-throughput optimisation” (Communications Chemistry, 2025):
A number with no mark means an inactive call.

What was measured:
Assay in all cases: log2 ratio of Biotin-Ahx-Ub-VS probe labelling (fragment/DMSO); higher = less target engagement (more negative = stronger competition), active = hit call of the paper (q ≤ 0.05, log2 ratio ≤ -1)
Conditions in all cases: compound concentration: 200 uM; treatment time: 3 h
ALG13 = target: T1, ALG13 (UniProt Q9NP73)
T1 sequence (whole entry): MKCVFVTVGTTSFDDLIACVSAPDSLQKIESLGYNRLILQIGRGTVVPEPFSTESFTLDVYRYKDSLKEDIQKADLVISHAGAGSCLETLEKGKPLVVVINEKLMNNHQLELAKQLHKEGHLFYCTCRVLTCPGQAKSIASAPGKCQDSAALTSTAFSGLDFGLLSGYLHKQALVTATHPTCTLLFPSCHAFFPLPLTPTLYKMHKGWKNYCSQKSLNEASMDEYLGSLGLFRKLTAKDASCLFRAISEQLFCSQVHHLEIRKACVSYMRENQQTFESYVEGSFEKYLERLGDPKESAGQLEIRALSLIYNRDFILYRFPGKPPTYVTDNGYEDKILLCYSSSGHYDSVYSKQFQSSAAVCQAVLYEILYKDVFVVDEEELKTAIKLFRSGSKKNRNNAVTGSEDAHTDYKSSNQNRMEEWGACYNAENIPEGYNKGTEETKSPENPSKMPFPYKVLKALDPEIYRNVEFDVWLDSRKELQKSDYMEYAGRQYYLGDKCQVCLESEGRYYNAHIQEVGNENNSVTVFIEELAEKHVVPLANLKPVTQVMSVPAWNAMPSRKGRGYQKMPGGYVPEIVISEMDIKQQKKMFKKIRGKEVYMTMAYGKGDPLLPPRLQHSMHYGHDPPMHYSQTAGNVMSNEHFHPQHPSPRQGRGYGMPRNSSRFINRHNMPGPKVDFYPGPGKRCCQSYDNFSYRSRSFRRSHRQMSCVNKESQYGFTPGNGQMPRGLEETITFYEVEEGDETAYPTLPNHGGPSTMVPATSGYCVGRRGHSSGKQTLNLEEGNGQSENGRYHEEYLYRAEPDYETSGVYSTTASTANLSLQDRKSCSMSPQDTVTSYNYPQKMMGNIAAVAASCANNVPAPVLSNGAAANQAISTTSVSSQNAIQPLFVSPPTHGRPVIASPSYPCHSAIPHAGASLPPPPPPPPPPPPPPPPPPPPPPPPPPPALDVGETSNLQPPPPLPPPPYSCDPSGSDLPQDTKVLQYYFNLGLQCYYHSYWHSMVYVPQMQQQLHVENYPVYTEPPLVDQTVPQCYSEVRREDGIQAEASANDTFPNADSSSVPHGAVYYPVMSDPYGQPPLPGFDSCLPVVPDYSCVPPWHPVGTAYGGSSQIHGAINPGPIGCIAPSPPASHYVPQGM
Outline: (§1)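 HEK293T lysate (495 µg per sample, in Tris/CHAPS/IGEPAL buffer with protease inhibitors) was treated in triplicate with fragment at 200 µM or with DMSO for 3 h. It was then treated with Biotin-Ahx-Ub-VS (0.5 µM final) for 1 h. Labelled DUBs were NeutrAvidin-enriched, digested with LysC and trypsin, and run by diaPASEF LC-MS/MS. Spectronaut label-free quantities were global-median-normalised. Values are average log2 ratios fragment/DMSO by unpaired t-test, using proteins with ≥2 unique peptides.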

ATXN3 = ATXN3 (UniProt P54252)
ATXN3, sequence (P54252 whole entry): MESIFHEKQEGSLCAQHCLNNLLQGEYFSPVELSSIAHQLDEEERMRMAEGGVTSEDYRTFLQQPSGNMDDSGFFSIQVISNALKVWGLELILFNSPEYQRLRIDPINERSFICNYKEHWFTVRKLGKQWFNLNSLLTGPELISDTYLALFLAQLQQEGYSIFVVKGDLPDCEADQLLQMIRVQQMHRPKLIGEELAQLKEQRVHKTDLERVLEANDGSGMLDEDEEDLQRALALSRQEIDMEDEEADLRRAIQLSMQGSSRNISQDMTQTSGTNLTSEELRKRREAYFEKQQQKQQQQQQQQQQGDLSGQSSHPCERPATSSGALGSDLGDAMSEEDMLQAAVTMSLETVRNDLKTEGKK
Outline: as §1

BAP1 = target: T2, BAP1 (UniProt Q92560)
T2 sequence (whole entry): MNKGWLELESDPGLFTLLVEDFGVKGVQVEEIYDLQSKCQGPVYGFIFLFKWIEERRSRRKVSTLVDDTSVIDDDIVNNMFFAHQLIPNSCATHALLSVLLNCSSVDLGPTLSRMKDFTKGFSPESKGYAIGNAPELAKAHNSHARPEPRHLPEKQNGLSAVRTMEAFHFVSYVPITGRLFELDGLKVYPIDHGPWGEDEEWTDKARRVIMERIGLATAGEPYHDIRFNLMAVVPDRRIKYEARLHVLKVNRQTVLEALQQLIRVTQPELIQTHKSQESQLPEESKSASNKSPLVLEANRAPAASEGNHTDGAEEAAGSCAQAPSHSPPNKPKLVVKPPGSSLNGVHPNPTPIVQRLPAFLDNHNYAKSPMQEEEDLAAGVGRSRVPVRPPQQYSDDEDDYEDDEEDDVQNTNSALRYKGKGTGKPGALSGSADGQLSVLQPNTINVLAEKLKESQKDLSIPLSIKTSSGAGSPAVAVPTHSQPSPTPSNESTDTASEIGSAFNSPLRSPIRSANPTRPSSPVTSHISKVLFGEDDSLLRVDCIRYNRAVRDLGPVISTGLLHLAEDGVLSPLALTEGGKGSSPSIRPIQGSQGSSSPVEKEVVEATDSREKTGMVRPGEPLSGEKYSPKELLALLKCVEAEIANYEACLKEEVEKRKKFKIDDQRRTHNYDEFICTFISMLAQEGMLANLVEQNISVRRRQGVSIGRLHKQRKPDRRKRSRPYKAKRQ
Outline: as §1

EIF3F = EIF3F (UniProt O00303)
EIF3F, sequence (O00303 whole entry): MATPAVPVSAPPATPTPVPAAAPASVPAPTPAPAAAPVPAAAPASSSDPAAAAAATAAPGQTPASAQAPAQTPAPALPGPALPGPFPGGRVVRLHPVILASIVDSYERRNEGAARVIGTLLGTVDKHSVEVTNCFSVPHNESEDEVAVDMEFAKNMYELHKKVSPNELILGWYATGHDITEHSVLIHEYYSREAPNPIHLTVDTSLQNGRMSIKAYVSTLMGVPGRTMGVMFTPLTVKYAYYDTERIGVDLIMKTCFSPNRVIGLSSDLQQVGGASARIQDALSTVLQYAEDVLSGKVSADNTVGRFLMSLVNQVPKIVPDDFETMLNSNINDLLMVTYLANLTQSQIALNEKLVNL
Outline: as §1

EIF3H = EIF3H (UniProt O15372)
EIF3H, sequence (O15372 whole entry): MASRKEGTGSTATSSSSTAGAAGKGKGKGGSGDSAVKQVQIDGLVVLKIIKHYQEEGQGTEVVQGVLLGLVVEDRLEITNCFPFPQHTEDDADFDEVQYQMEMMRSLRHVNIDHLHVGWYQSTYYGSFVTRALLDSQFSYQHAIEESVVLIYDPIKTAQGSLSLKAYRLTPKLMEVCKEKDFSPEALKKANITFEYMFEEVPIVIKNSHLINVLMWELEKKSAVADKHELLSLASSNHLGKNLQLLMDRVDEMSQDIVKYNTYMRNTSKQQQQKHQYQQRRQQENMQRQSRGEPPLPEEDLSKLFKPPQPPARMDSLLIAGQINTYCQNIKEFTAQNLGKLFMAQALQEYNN
Outline: as §1

FAM105A = target: T3, FAM105A (UniProt Q9NUU6)
T3 sequence (whole entry): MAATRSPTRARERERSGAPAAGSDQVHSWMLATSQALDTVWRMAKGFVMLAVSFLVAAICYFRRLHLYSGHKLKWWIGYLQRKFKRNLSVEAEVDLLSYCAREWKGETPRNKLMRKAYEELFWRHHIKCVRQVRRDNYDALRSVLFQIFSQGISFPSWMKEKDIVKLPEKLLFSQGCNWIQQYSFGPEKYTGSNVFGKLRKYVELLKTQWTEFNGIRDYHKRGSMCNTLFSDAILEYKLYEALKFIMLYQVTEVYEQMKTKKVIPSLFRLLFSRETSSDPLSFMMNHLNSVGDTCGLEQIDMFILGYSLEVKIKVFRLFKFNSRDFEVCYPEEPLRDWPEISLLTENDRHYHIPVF
Outline: as §1

OTUB1 = OTUB1 (UniProt Q96FW1)
OTUB1, sequence (Q96FW1 whole entry): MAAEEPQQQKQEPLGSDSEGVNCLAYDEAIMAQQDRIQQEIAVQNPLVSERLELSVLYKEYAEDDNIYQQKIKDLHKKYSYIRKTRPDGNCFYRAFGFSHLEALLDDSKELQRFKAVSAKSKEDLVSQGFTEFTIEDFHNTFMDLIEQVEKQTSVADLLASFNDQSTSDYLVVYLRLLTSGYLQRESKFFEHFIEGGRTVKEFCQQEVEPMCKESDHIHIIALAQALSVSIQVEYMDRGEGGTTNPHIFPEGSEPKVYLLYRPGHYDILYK
Outline: as §1

OTUD4 = target: T4, OTUD4 (UniProt Q01804)
T4 sequence (whole entry): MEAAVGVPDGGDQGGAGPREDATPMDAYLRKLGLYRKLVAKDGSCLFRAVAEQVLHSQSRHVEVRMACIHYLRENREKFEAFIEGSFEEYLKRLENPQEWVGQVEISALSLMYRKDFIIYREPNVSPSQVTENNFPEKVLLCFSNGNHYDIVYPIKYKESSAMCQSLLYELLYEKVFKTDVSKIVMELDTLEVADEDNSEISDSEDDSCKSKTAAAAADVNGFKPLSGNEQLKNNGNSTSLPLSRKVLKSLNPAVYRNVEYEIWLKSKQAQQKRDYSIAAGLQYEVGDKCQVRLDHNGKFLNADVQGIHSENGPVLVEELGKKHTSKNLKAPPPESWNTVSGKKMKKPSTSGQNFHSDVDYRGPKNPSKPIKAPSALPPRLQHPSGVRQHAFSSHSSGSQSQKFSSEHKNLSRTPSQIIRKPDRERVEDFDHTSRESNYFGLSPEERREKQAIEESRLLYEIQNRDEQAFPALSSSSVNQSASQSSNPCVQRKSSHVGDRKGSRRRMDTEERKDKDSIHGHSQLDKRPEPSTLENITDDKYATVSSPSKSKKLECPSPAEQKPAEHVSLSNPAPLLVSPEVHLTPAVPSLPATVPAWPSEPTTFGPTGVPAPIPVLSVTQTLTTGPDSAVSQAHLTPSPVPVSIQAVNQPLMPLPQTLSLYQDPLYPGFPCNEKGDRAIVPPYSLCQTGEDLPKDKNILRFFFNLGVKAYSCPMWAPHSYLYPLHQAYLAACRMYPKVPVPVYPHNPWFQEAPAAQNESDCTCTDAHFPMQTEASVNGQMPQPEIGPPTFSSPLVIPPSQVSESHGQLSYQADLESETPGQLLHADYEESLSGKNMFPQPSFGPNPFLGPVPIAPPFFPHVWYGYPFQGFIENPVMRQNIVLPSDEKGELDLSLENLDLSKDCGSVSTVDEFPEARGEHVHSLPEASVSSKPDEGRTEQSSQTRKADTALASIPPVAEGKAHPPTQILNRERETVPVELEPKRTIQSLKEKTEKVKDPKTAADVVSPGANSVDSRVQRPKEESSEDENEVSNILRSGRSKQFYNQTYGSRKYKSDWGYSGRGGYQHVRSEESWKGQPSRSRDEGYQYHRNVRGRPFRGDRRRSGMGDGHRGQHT
Outline: as §1

OTUD5 = target: T5, OTUD5 (UniProt Q96G74)
T5 sequence (whole entry): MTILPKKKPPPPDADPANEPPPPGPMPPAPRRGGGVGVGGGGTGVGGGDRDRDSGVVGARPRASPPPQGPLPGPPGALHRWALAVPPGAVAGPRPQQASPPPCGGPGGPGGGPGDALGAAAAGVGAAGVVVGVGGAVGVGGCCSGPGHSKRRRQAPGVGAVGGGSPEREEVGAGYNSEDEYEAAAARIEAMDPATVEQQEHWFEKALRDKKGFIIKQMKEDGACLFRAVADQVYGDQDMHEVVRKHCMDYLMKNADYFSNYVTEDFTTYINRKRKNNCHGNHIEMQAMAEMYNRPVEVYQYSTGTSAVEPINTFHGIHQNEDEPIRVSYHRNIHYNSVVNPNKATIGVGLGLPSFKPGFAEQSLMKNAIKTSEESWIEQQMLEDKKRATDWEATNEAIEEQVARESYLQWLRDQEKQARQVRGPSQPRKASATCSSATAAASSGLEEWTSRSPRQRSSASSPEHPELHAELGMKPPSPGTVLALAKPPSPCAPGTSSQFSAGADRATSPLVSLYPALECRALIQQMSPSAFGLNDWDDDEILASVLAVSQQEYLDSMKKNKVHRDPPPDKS
Outline: as §1

CC(NC(=O)CCl)c1ccc2[nH]ncc2c1 (centres undefined)
log2 ratio of Biotin-Ahx-Ub-VS probe labelling (ALG13): 0.186 | log2 ratio of Biotin-Ahx-Ub-VS probe labelling (ATXN3): -0.431 | log2 ratio of Biotin-Ahx-Ub-VS probe labelling (BAP1): -3.42 (active) | log2 ratio of Biotin-Ahx-Ub-VS probe labelling (EIF3F): -0.607 | log2 ratio of Biotin-Ahx-Ub-VS probe labelling (EIF3H): -0.275 | log2 ratio of Biotin-Ahx-Ub-VS probe labelling (FAM105A): -0.234 | log2 ratio of Biotin-Ahx-Ub-VS probe labelling (OTUB1): -0.374 | log2 ratio of Biotin-Ahx-Ub-VS probe labelling (OTUD4): -0.637 | log2 ratio of Biotin-Ahx-Ub-VS probe labelling (OTUD5): -0.509
